This note sets out measurements from PubChem BioAssay.

Where “and” joins values, the source holds several entries; their conditions need not be identical. Identical values can stand only once. Calls of active or inactive are those of the source. Unless noted, how the calls were made is not given here.

The subject of experiment [1] is XIP peptide (Xip251-270) binding. As to the kind of experiment: XIP fragment 251-270 binding compounds – biochemical, small-molecule microarray, fluorescence 635/667 nm, 0.1 µg/mL protein, primary screen (AID 1182). Conditions: fluorescent protein binding, 635 nm, higher = more signal, called active from +8 up or from −8 down.
For the next experiment, the system named is XIP peptide (Xip251-270). The experiment in a line: compounds binding XIP fragment 251-270 – biochemical, small-molecule microarray, fluorescence 635/667 nm, 0.5 µg/mL protein, primary screen (AID 1183). Conditions: fluorescence 635 nm, higher = more signal.
Experiment [2] can be described thus: blood-stage malaria parasite viability loss – strain 3D7, DAPI fluorescence, 100 nL, primary screen (AID 1184).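 Further: parasites grown inside human red blood cells in medium with human serum.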 Particulars: P. falciparum 3D7 growth, 3 d, higher = more signal.
For experiment [3], the target named is Homeobox protein Hox-A13 (Mus musculus) (UniProt Q62424). The experiment in a line: disruptors of Hoxa13 oligonucleotide interaction – biochemical, fluorescence polarization, labeled oligonucleotide, primary screen (AID 1185). Conditions: Hoxa13:DNA binding, 15 min, higher = more signal, called active from +8 up or from −8 down. (Polarisation of emitted light reports the rotation of a fluorescent probe.)
Sequence of Homeobox protein Hox-A13 (Mus musculus) (Q62424 whole entry, looked up): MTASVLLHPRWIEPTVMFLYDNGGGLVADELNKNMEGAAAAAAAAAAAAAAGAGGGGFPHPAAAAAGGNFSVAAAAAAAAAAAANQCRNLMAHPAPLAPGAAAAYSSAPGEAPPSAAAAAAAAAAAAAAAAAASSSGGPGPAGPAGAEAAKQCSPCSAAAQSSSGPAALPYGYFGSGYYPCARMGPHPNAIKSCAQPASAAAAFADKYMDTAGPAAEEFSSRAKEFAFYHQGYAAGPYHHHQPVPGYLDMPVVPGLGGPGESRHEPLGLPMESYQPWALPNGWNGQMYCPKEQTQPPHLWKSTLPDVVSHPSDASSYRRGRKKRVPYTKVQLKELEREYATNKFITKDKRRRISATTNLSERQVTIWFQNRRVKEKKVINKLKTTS

Experiment [4] is described as follows: blockers of DNA damage checkpoint Chk1 activation – imaging, HeLa, hydroxyurea, phospho-Chk1 antibody, percent positive cells, primary screen (AID 1186). Particulars: hydroxyurea-induced phospho-Chk1 immunofluorescence imaging, higher = more signal.
Experiment [5] is described as follows: blockers of DNA damage checkpoint Chk1 activation – imaging, HeLa, hydroxyurea, phospho-Chk1 nuclear intensity, primary screen (AID 1187). Particulars: hydroxyurea-induced phospho-Chk1 immunofluorescence imaging, higher = more signal.

`C=CCN(C(=O)C1N(CCCCCCO)C(=O)C2C(C(=O)O)C3C=CC21O3)C(C)(C)C` (stereo not drawn): the composite z-score in experiment [1] is -0.501 (inactive) and -0.559 (inactive); in the experiment on XIP peptide (Xip251-270), 0.429 and -1. Besides, the z-score was -0.0557 and 0.444 in experiment [2]; -0.569 (inactive) and -2.68 (inactive) in experiment [3]; -0.178 (inactive) and -0.102 (inactive) in experiment [4]; -0.0517 (inactive) and 0.113 (inactive) in experiment [5].
In the case of `C=C[C@H](C)[C@@H](O)c1ccc(OCCO)cc1`, the composite z-score was -0.301 (inactive) and -0.375 (inactive) in experiment [1]; 0.112 and 0.861 with XIP peptide (Xip251-270). For the same compound, the z-score was 0.394 and 0.709 in experiment [2]; -1.51 (inactive) and -0.976 (inactive) in experiment [3]; 0.845 (inactive) and -1.4 (inactive) in experiment [4]; 0.121 (inactive) and -0.859 (inactive) in experiment [5].
On to `C=CCN(CCCCC)C(=O)C(c1cccs1)N(CCOCCO)C(=O)/C=C\C(=O)O` (stereo not drawn), for which the composite z-score in experiment [1] was -0.44 (inactive) and -0.841 (inactive); in the experiment on XIP peptide (Xip251-270), -0.265 and -0.343. Also, the z-score in experiment [2] was -0.102 and -0.0618; in experiment [3], -0.478 (inactive) and -0.603 (inactive); in experiment [4], -0.0506 (inactive) and -0.514 (inactive); in experiment [5], 0.425 (inactive) and 0.965 (inactive).
On to `O=C1NC(=O)C2C1C=CC(C(O)c1ccc([N+](=O)[O-])cc1)N2Nc1ccc(Cl)cc1Cl` (stereo not drawn), for which the composite z-score in experiment [1] was 0.376 (inactive) and 0.385 (inactive); in the experiment on XIP peptide (Xip251-270), 0.762 and 0.163. Also, the z-score in experiment [2] is 0.698 and 0.664; in experiment [3], -5.8 (inactive); in experiment [4] it was -0.85 (inactive) and -0.665 (inactive); in experiment [5], -1.15 (inactive) and -0.297 (inactive).
Take `C=CCN(CCCC)C(=O)C1N(c2c(Cl)cccc2CO)C(=O)C2C(C(=O)O)C3C=CC21O3` (stereo not drawn): the composite z-score was -0.523 (inactive) and -0.356 (inactive) in experiment [1]; 0.222 and 0.152 with XIP peptide (Xip251-270). Further, the z-score in experiment [2] was -1.23 and -1.7; in experiment [3] it was -1.12 (inactive) and -1.43 (inactive); in experiment [4] it was 0.304 (inactive) and -0.273 (inactive); in experiment [5] it was 0.151 (inactive) and 0.131 (inactive).
`C=CCN(CCCCC)C(=O)C1N(c2ccc(CCO)cc2)C(=O)C2C(C(=O)O)C3C=CC21O3` (stereo not drawn): the composite z-score in experiment [1] was -0.53 (inactive) and -0.482 (inactive); in the experiment with XIP peptide (Xip251-270) it was 0.668 and 0.706. In addition, the z-score in experiment [2] is 0.062 and -0.336; in experiment [3], -2.29 (inactive) and -2.06 (inactive); in experiment [4], -0.0956 (inactive) and 0.477 (inactive); in experiment [5], 0.0364 (inactive) and 0.181 (inactive).
For `C=CCN(C(=O)C1N(CCCCCCO)C(=O)C2C(C(=O)O)C3C=CC21O3)c1ccc(OC)cc1` (stereo not drawn), the composite z-score in experiment [1] is 1.14 (inactive) and 1.15 (inactive); in the experiment with XIP peptide (Xip251-270) it was -2.27 and -0.654. The z-score in experiment [2] is -0.424 and 0.0379; in experiment [3], -1.08 (inactive) and -0.0174 (inactive); in experiment [4], -0.598 (inactive) and -0.471 (inactive); in experiment [5], -0.451 (inactive) and -0.198 (inactive).
In the case of `C=CCN(CCCC)C(=O)C(c1cccs1)N(C(=O)/C=C\C(=O)O)c1c(Cl)cccc1CO` (stereo not drawn), the composite z-score in experiment [1] was -1.2 (inactive) and -0.551 (inactive); in the experiment on XIP peptide (Xip251-270), -1.64 and 0.45. The z-score is -0.486 and -0.375 in experiment [2]; 0.477 (inactive) and -0.33 (inactive) in experiment [3]; 0.0771 (inactive) and -0.132 (inactive) in experiment [4]; 0.677 (inactive) and -0.0581 (inactive) in experiment [5].
